Our source for the inhibition values is ChEMBL document CHEMBL1961873, “Compounds: GSK PKIS; Assays: Nanosyn kinase panel” (2012).

The term inhibition denotes the relative decrease from the control value, in per cent.

Assay [1] addresses Serine/threonine-protein kinase PAK 6 (Homo sapiens) (UniProt Q9NQU5). The conditions noted are these: at 1 µM.
Assay [2] concerns Tyrosine-protein kinase ABL1 (Homo sapiens), P00519 [E255K]. To be noted: at 0.1 µM.
Assay [3] shares this test system. The conditions noted are these: at 1 µM.
Assay [4] relates to Tyrosine-protein kinase ABL1 (Homo sapiens), P00519 [H396P]. The conditions noted are these: at 0.1 µM.
Assay [5] shares this test system. To be noted: at 1 µM.
Assay [6] deals with Tyrosine-protein kinase ABL1 (Homo sapiens), P00519 [M351T]. The conditions noted are these: at 0.1 µM.
Assay [7] has the same test system. To be noted: at 1 µM.
Assay [8] has as its system Tyrosine-protein kinase ABL1 (Homo sapiens), P00519 [Q252H]. The conditions noted are these: at 0.1 µM.
For assay [9] the test system is unchanged. To be noted: at 1 µM.
Assay [10] deals with Tyrosine-protein kinase ABL1 (Homo sapiens), P00519 [T315I]. To be noted: at 0.1 µM.
Assay [11] has the same test system. The conditions noted are these: at 1 µM.
For assay [12], the system named is Tyrosine-protein kinase ABL1 (Homo sapiens), P00519 [Y253F]. To be noted: at 0.1 µM.
The test system is the same in assay [13]. The conditions noted are these: at 1 µM.
Assay [14] deals with Tyrosine-protein kinase ABL1 (Homo sapiens) (UniProt P00519). The conditions noted are these: at 0.1 µM.
The target is the same in assay [15]. The conditions noted are these: at 1 µM.
Assay [16] addresses ALK tyrosine kinase receptor (Homo sapiens) (UniProt Q9UM73). To be noted: at 0.1 µM.
Assay [17] has the same target. To be noted: at 1 µM.
The target in assay [18] is Tyrosine-protein kinase ABL2 (Homo sapiens) (UniProt P42684). The conditions noted are these: at 0.1 µM.
Chain of Tyrosine-protein kinase ABL2 (Homo sapiens) (P42684 whole entry): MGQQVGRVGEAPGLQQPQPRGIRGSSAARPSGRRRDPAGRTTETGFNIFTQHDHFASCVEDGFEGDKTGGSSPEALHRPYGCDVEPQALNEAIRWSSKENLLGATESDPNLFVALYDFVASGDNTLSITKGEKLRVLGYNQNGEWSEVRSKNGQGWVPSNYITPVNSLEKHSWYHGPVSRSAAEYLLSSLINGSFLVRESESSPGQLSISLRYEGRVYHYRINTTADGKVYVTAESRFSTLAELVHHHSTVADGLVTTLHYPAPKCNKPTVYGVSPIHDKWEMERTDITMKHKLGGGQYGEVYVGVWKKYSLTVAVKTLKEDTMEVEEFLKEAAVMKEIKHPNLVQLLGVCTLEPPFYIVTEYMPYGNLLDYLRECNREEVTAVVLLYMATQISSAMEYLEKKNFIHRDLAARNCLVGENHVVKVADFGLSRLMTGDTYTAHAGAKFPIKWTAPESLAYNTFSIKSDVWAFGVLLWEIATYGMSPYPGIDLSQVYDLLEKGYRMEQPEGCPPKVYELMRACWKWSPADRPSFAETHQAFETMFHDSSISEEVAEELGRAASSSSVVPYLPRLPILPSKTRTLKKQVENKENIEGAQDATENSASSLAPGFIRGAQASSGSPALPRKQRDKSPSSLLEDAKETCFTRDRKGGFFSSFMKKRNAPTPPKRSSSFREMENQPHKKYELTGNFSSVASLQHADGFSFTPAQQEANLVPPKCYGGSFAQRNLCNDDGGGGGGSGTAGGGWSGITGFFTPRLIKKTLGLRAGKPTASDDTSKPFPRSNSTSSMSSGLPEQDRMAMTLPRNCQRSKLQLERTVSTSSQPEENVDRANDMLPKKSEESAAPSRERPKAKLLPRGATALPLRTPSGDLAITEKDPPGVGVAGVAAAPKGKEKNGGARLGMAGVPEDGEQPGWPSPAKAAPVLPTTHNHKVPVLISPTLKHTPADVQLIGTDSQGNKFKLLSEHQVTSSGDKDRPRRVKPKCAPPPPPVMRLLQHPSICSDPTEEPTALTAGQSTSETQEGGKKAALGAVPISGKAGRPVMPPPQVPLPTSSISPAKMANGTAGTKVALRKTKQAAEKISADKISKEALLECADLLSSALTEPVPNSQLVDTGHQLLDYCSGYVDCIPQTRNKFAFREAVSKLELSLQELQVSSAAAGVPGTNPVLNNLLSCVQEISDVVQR
Assay [19] has the same target. To be noted: at 1 µM.
Assay [20] concerns the target Tyrosine-protein kinase receptor UFO (Homo sapiens) (UniProt P30530). The conditions noted are these: at 0.1 µM.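 Further: values are mean percent inhibition of AXL from the GSK PKIS screen.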

Chain of Tyrosine-protein kinase receptor UFO (Homo sapiens) (P30530 whole entry): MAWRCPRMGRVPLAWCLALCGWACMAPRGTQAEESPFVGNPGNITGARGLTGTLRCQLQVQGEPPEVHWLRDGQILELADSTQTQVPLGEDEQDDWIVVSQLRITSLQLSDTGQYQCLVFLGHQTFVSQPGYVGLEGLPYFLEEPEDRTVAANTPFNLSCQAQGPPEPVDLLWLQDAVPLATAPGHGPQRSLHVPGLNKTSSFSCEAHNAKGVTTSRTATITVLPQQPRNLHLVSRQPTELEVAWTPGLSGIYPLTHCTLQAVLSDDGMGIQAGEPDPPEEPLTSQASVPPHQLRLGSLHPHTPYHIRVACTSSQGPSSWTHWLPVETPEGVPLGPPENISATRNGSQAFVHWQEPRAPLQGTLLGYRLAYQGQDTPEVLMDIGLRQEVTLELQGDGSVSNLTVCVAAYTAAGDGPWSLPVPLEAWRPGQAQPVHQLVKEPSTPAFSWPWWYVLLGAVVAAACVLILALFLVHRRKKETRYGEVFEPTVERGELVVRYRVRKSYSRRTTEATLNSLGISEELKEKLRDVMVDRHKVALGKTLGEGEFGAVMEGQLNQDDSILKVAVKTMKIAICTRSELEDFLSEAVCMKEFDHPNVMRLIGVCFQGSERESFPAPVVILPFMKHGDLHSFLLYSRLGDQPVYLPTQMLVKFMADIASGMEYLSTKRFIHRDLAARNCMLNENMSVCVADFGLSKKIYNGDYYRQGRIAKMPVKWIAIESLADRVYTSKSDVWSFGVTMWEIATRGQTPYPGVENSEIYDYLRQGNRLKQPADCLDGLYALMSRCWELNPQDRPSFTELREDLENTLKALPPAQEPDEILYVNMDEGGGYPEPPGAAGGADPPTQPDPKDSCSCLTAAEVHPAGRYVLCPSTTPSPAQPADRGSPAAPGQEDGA
Chain of ALK tyrosine kinase receptor (Homo sapiens) (Q9UM73 19-1620 limits assumed): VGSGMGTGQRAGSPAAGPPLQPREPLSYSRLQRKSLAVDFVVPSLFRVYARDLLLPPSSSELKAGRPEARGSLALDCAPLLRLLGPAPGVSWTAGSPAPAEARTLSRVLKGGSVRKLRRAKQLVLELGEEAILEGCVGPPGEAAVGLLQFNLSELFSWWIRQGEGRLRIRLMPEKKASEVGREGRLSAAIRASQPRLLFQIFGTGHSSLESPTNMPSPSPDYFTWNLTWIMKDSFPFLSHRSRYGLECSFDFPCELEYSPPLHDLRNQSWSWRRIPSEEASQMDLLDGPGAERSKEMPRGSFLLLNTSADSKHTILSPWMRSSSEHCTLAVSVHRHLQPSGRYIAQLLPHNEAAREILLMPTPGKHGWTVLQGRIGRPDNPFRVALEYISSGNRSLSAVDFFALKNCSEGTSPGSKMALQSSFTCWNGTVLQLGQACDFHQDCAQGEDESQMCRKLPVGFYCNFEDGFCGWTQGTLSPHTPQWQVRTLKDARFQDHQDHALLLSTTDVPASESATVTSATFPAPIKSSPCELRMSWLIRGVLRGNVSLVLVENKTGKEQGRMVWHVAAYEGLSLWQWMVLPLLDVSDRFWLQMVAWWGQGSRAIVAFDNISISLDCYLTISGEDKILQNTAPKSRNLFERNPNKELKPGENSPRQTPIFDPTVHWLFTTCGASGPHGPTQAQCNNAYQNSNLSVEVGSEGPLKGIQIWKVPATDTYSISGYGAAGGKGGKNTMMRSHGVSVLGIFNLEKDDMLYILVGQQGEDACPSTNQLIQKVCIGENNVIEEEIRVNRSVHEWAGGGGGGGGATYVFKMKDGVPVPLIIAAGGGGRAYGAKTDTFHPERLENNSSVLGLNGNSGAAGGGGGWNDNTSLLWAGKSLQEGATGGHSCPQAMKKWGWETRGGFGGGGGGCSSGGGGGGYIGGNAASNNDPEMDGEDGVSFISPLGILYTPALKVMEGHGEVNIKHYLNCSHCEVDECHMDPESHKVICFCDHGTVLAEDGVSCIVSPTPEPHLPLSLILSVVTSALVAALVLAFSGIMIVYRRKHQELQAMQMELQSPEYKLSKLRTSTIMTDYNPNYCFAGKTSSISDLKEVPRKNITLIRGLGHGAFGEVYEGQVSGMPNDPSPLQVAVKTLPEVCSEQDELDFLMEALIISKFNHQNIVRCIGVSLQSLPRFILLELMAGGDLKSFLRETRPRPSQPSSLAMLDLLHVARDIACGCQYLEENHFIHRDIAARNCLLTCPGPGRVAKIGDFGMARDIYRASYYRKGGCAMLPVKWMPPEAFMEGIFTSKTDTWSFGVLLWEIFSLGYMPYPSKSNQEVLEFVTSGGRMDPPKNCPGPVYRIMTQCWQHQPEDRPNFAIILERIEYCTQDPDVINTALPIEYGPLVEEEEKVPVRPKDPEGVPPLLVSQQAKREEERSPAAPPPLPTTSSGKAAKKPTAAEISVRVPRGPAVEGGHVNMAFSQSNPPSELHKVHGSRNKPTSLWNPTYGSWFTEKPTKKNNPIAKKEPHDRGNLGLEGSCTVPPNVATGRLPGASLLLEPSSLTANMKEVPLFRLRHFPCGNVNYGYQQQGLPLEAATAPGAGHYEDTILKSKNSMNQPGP
Chain of Serine/threonine-protein kinase PAK 6 (Homo sapiens) (Q9NQU5 whole entry, looked up): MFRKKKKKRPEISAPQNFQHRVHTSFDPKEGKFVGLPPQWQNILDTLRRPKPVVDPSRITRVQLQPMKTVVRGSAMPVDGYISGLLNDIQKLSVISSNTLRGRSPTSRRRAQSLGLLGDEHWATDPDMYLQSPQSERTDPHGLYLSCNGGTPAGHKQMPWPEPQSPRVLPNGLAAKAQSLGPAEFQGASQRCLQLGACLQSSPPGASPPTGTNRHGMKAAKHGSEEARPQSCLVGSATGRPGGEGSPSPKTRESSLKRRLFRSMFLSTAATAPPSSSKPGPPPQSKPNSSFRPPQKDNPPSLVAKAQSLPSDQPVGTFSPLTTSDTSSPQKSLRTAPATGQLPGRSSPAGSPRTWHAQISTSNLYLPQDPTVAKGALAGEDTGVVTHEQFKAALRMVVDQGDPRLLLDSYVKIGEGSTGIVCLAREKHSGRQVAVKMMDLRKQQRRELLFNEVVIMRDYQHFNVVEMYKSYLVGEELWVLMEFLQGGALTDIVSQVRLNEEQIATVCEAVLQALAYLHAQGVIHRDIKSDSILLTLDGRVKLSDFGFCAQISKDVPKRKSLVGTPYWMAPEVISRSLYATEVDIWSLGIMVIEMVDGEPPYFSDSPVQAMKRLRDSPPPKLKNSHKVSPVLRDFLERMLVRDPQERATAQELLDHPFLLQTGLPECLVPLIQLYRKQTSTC

Consider `CC1=C(C(=O)Nc2ccc3[nH]ncc3c2)C(c2ccc(F)cc2)N=C(c2ccc(C(F)(F)F)nc2)N1` (stereo not given), for which the inhibition in assay [1] turned out to be 1.5%; in assay [2], 2.72%; in assay [3] it was 3.5%; in assay [4], 2.21%; in assay [5], 1.95%; in assay [6], 1.43%. The inhibition in assay [7] came out at 3.71%; in assay [8] it was 1.86%; in assay [9] it was 3.9%; in [10] it was 1.97%; in assay [11], 2.27%; in assay [12], 3.86%. Further, the inhibition came out at 2.79% in assay [13]; 3.97% in assay [14]; 10.4% in assay [15]; 4.23% in assay [16]; 4.29% in assay [17]; 3.72% in assay [18]. For the same compound, the figures for the inhibition in [19] and in assay [20] were 8.41% and -1.91%, respectively.

For the compound `COc1cc2c(cc1Nc1nc(Nc3cccc(F)c3C(N)=O)c3cc[nH]c3n1)N(C(=O)CN1CCN(C(C)C)CC1)CC2`, the inhibition in assay [1] was -0.05%; in assay [2] it was -0.8%; in assay [3], -0.74%; in assay [4] it was -1.59%; in assay [5], 0.65%; in assay [6] it was -1.33%. Further, the inhibition is 2.97% in [7]; -0.13% in assay [8]; 3.8% in assay [9]; -0.82% in [10]; 2.05% in assay [11]; -2.26% in [12]. The inhibition was 1.07% in assay [13]; -1.27% in [14]; -0.09% in [15]; 62.8% in [16]; 82.3% in [17]; -1.03% in assay [18]. Also, the results for the inhibition in assay [19] and in [20] were -1.11% and -1.56%, respectively.

Turning to `COc1ccc2ncn(-c3cc(O[C@H](C)c4ccccc4C(F)(F)F)c(C(N)=O)s3)c2c1`, the inhibition in assay [1] was -8.65%; in [2], -0.4%; in assay [3], -1.92%; in [4], -0.02%; in assay [5], 2.03%; in [6], 0.8%. The inhibition in [7] was 1.91%; in assay [8], -0.3%; in assay [9], 2.05%; in assay [10] it was 0.03%; in assay [11] it was 0.84%; in [12], -1.93%. Besides, the inhibition in [13] is -0.53%; in assay [14], 0.27%; in assay [15], 9.42%; in assay [16], -0.81%; in assay [17], 2.16%; in assay [18], 4.37%. Moreover, the results for the inhibition in assay [19] and in assay [20] were 2.94% and 0.07%, respectively.

For the compound `CN1CCC(n2cnc(-c3ccc(F)cc3)c2-c2ccnc(NCCO)n2)CC1`, the inhibition in assay [1] is -2.04%; in [2], 2.22%; in [3], 5.59%; in assay [4] it was 3.64%; in assay [5] it was 6.05%; in assay [6], 0.67%. In addition, the inhibition in assay [7] is 7.5%; in assay [8], 5.69%; in assay [9], 4.05%; in assay [10] it was 3.06%; in [11] it was 6.42%; in [12] it was 2.79%. Further, the inhibition in [13] was found to be 4.11%; in [14], 3.67%; in assay [15], 6.5%; in assay [16], 3.71%; in [17], 5.43%; in assay [18], 3.07%. Also, the inhibition in [19] was 2.99%; in assay [20] it was -4.58%.

As for `CNC(=O)c1ncccc1Nc1nc(Nc2cc3c(cc2OC)CCCN3C(=O)CN(C)C)nc2[nH]ccc12`, the inhibition is 3.38% in [1]; 2.91% in assay [2]; 2.97% in assay [3]; 2.6% in assay [4]; 2.23% in assay [5]; 1.84% in [6]. The inhibition in [7] was 0.31%; in assay [8], 3.06%; in [9] it was 3.95%; in assay [10], 3.72%; in [11] it was 2.23%; in assay [12] it was 3.84%. Besides, the inhibition in assay [13] came out at 3.74%; in [14], 4.98%; in [15], 7.6%; in [16], 94.4%; in [17], 90.8%; in [18], 2.06%. Moreover, the results for the inhibition in [19] and in [20] were 5.83% and 10.8%, respectively.

As for `CN(c1ccc(NC(=O)NCCN2CCOCC2)cc1)c1ccnc(Nc2ccc(CS(C)(=O)=O)cc2)n1`, the inhibition turned out to be 9.1% in assay [1]; 2.54% in assay [2]; 14.2% in [3]; 4.8% in assay [4]; 26.3% in assay [5]; 3.59% in [6]. For the same compound, the inhibition in assay [7] came to 36.8%; in assay [8], 8.57%; in assay [9] it was 39.3%; in assay [10], 6.6%; in assay [11], 30.3%; in assay [12] it was 6.51%. Moreover, the inhibition worked out at 22.1% in assay [13]; 4.29% in assay [14]; 21.8% in assay [15]; 2.33% in assay [16]; 5.11% in [17]; 6.09% in [18]. Moreover, the figures for the inhibition in assay [19] and in assay [20] were 36% and -1.83%, respectively.

With `Cc1c2ccc(N(C)c3ccnc(Nc4cccc(S(N)(=O)=O)c4)n3)cc2nn1C`, the inhibition was -6.14% in assay [1]; 19.6% in assay [2]; 67.6% in assay [3]; 37.9% in [4]; 81.6% in [5]; 39.5% in assay [6]. The inhibition in assay [7] is 84.8%; in [8], 42.9%; in [9] it was 83.6%; in [10] it was 11.3%; in [11] it was 52.2%; in assay [12] it was 43.4%. Also, the inhibition in assay [13] is 83.3%; in [14], 16.7%; in [15] it was 64.5%; in assay [16], 1.38%; in assay [17], 18.8%; in assay [18], 19.5%. Also, the inhibition in assay [19] is 62.8%; in assay [20], -8.43%.

Regarding `CNC(=O)c1sc(-n2cnc3cc(OC)c(OC)cc32)cc1OCc1ccccc1C(F)(F)F`, the inhibition in [1] is -4.28%; in [2], 1.88%; in [3] it was 9.07%; in [4], 3.16%; in assay [5] it was 10.5%; in assay [6], 0.2%. Further, the inhibition in assay [7] was 6.66%; in assay [8], 4.26%; in assay [9] it was 7.88%; in assay [10], 1.96%; in assay [11], 4.16%; in [12], 2.46%. Moreover, the inhibition in assay [13] came to 10.3%; in assay [14], 8.39%; in [15], 17.2%; in assay [16] it was 3.52%; in assay [17], 5.76%; in assay [18], 5.79%. Further, the figures for the inhibition in [19] and in assay [20] were 13.2% and -4.3%, respectively.

As to `c1ccc(-c2n[nH]cc2-c2ccnc(-c3ccc(OCCn4ccnc4)cc3)c2)nc1`, the inhibition is -6.97% in assay [1]; 23.1% in assay [2]; 71.2% in assay [3]; 46.9% in [4]; 88.1% in assay [5]; 43.8% in [6]. Moreover, the inhibition was 87.2% in assay [7]; 25.9% in [8]; 73.4% in [9]; 3% in [10]; 7.34% in [11]; 31.8% in assay [12]. The inhibition is 78.8% in assay [13]; 30.5% in assay [14]; 68.8% in assay [15]; -0.73% in [16]; 3.68% in [17]; 5.73% in [18]. Moreover, the results for the inhibition in assay [19] and in assay [20] were 56.4% and -0.5%, respectively.
